Screening results deposited in PubChem by National Center for Advancing Translational Sciences (NCATS).
RORg inh = qHTS for inhibitors of ROR gamma transcriptional activity. Nuclear receptor ROR-gamma (Mus musculus), P51450. Drosophila S2 Gal4-RORgamma UAS-luciferase reporter, 20 h. Potency, µM (highest dose often 53.6 µM), for inactives: at the highest dose activity change, negative = inhibition, most hits filed as inhibitors. 310,000 tested, 5.4% active. AID 2551, 2010; note: potency is the fitted concentration of half-maximal effect; nearly all actives have a fitted effect of over 60% in size
Target sequence (P51450 whole entry, looked up, the tested form may be a part): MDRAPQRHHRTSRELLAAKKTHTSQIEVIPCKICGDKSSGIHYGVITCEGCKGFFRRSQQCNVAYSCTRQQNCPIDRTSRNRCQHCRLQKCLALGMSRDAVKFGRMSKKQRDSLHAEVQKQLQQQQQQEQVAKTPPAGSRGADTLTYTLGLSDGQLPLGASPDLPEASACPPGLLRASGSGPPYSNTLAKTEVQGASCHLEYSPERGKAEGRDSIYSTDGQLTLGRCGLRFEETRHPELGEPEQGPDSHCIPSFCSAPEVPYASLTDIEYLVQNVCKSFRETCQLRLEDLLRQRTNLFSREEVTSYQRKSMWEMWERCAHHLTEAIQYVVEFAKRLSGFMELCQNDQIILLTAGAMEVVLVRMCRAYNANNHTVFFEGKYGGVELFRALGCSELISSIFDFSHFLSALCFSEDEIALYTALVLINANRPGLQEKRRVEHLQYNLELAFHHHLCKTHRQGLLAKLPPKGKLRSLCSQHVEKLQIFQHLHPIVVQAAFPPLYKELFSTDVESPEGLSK
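Stable Schneider cell line, Gal4 DNA-binding domain fused to ROR gamma, UAS-luciferase. Cmpd 1 hr RT → CuSO4 700 uM final → 20 hr RT → luciferase reagent 10 min → luminescence.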
VP16 counter = VP16 counterscreen qHTS for inhibitors of ROR gamma transcriptional activity; Drosophila S2 Gal4-VP16 UAS-luciferase, luminescence, 20 h; AID 2546, 2010; 310,000 tested, 3.5% active; Potency, µM (highest dose often 53.6 µM), for inactives: at the top dose activity, negative = inhibition, usual class: inhibitors;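 note: Gal4-VP16 expression switched on by copper sulfate through the metallothionein promoter; potency is the fitted concentration of half-maximal effect; nearly all actives have a fitted effect of over 50% in size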
DT40 TDP1 CPT = qHTS for Inhibitors of human tyrosyl-DNA phosphodiesterase 1 (TDP1): qHTS in cells in presence of CPT; chicken DT40 Tdp1-/-;hTDP1 cells + 20 nM CPT, ATP luminescence, 48 h; 420,000 tested, 12% active; Potency, µM (top dose mostly 46.2 µM), without a hit: at the top dose activity change, negative = growth inhibition, actives largely listed as inhibitors; note: potency is the fitted concentration of half-maximal effect; nearly all actives have a fitted effect of over 55% in size
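Chicken DT40 Tdp1-/- cells stably complemented with human TDP1 were seeded at 400 cells/well in medium containing 20 nM camptothecin, exposed to pin-transferred compounds, and grown at 37 °C for at least 48 hr. Viability was read as ATP luminescence.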
LDHA inh = qHTS assay for inhibitors of human lactate dehydrogenase; activity change, % (values are at about 110 or 230 µM); AID 1347041, 2019; purified LDHA, NADH/diaphorase-resazurin fluorescence; hits give low values; 480,000 tested, 0.15% active; L-lactate dehydrogenase A chain (Homo sapiens), P00338; in the data active = activity change below about -30%; inconclusive = mostly about -25% to -30%;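 note: plate controls were DMSO wells for no effect and wells without enzyme for full effect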
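LDH5 2 nM; NADH 0.06 mM, pyruvate 0.2 mM; 200 mM Tris pH 7.4, EDTA, Tween-20; 5 min RT. Detection: diaphorase 0.133 mg/mL + resazurin 37 µM, fluorescence ex540/em590 at 0 and 20 min; normalized to enzyme-free and DMSO wells.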
TDP1 cell noCPT = qHTS for Inhibitors of human tyrosyl-DNA phosphodiesterase 1 (TDP1): qHTS in cells in absence of CPT. Potency, µM (titrated, usually from 46.2 µM), inactives show at the highest dose activity change, negative = growth inhibition, usual class: inhibitors. AID 686978, 2013. 420,000 tested, 15% active. DT40 Tdp1-/- hTDP1 cells, no CPT, ATP luminescence, 48 h; note: potency is the fitted concentration of half-maximal effect; nearly all actives have a fitted effect of over 55% in size
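A cellular qHTS used chicken DT40 cells lacking endogenous Tdp1 but carrying stably transfected human TDP1. Compounds were applied without camptothecin, and cell growth kinetics were judged by ATP-dependent luminescence after ≥48 hr.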
IL1B secr inh = qHTS for Inhibitors of Inflammasome Signaling: IL-1-beta AlphaLISA Primary Screen; THP-1 LPS/ATP IL-1B secretion, AlphaLISA, 16 h; hits give low values; activity change, % at 57.5 µM; 360,000 tested, 4.7% active; AID 743279, 2014; in the data active = activity change below about -50%; inconclusive = mostly about -30% to -49%
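Secreted IL-1B measured by AlphaLISA bead assay after 16 h compound exposure of THP-1 cells; compounds (final up to 57.5 uM) added 1 h before LPS (250 ng/mL) and ATP (1.25 mM) stimulation; lower signal means less secretion.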
* hit, by the source's call. This is a sample that favours compounds with a hit; in the whole collection about 18% have one here. Unless noted, calls come from the whole dose curve; as a rule, active = well fitted curve in the direction sought with a large enough effect; inconclusive = small, poorly fitted or top-dose-only effect, or another doubt; inactive = no such curve, though single readings can be large; an effect the other way counts as inactive or inconclusive. Unless noted, % is set by controls: 0 for no effect and ±100 for the full control effect.

Cc1cccc(-c2nnc(SCC#N)n2-c2ccccc2)c1 was read as RORg inh 6%, VP16 counter -2%, DT40 TDP1 CPT -19%, LDHA inh -2, TDP1 cell noCPT inconclusive and IL1B secr inh inconclusive.
`CN(c1ccc(-c2csc(NC3CCCC3)n2)cc1)S(C)(=O)=O` gave LDHA inh -3.
`Cc1cccc2c(=O)[nH]c3c(-c4nc(-c5ccc(Cl)cc5)cs4)c(O)cn3c12` gave DT40 TDP1 CPT 4µM*, LDHA inh -10 and TDP1 cell noCPT 7.1µM*.
For CCC(C)c1ccc(N(CC(=O)NC(C)(C)C)C(=O)CNC(=O)c2cccs2)cc1 (configuration not stated) the results were RORg inh -5%, VP16 counter -34%, DT40 TDP1 CPT inconclusive, LDHA inh -4, TDP1 cell noCPT 18µM* and IL1B secr inh -5.
COc1ccc(OCC(=O)NNC(=O)c2cccs2)cc1 was read as RORg inh -4%, VP16 counter 3%, DT40 TDP1 CPT 15%, LDHA inh 0, TDP1 cell noCPT -11% and IL1B secr inh 5.
`COc1ccc(-c2noc(CSc3nnc(-c4ccncc4)n3-c3ccc(C)c(C)c3)n2)cc1` gave DT40 TDP1 CPT 15µM*, LDHA inh -1 and TDP1 cell noCPT 13µM*.
CCC(NC(=O)c1csc(C)c1-c1ccccc1)c1ccc(C(C)C)cc1 (configuration not stated) was read as LDHA inh 9.
`N/C(=N\NC(=O)c1cccc(F)c1)c1cc2ccccc2oc1=O` gave RORg inh 1µM*, VP16 counter 3.5µM*, DT40 TDP1 CPT 0%, LDHA inh 1, TDP1 cell noCPT -8% and IL1B secr inh 1.
For Cc1ccccc1Nc1nc(-c2sc(NC(=O)c3cccc(Cl)c3)nc2C)cs1 the results were RORg inh 13µM* and VP16 counter inconclusive.
For CCCC(=O)NC(=S)Nc1ccc(NC(=O)c2cccs2)cc1 the results were RORg inh -4%, VP16 counter inconclusive, DT40 TDP1 CPT -7%, LDHA inh -1, TDP1 cell noCPT -18% and IL1B secr inh -10.
Screening CCOC(=O)C1=C(Cc2ccc(OC)cc2)C(=O)c2ccccc2C1=O returned RORg inh 10µM*, VP16 counter inconclusive, DT40 TDP1 CPT 4.6µM*, LDHA inh 49, TDP1 cell noCPT 8.2µM* and IL1B secr inh -82*.
For COc1ccc(-c2cc(C(=O)OCC(=O)Nc3cc(C)on3)c3ccccc3n2)cc1OC the results were RORg inh -4%, VP16 counter -7%, DT40 TDP1 CPT -12%, LDHA inh -2, TDP1 cell noCPT -18% and IL1B secr inh 5.
`O=C1NC[C@H](c2ccccc2)OC(=O)[C@H](Cc2ccc(F)cc2)C/C=C\C[C@H]1CC(=O)N(CCO)Cc1ccccc1` gave DT40 TDP1 CPT 10µM*, LDHA inh 4, TDP1 cell noCPT 8.2µM* and IL1B secr inh -60*.
For CC(=O)C1(C)N(O)C(C)(C)C(c2ccc(Cl)c(C)c2)=[N+]1[O-] (configuration not stated) the results were LDHA inh -4.
